HDAC3 inhib – HDAC3 deacetylase inhibitors, primary screen, biochemical, fluorescence, cell-free homogeneous | actives 0.15% (n = 320,000) | Histone deacetylase 3 (Homo sapiens), O15379 | recombinant HDAC3, fluorogenic peptide/trypsin coupled | inhibition, % at 8.3 µM; in the data active = inhibition above about 26%, passing the limit was not always enough
m5-HT2A agonist – mouse Htr2a agonists via beta-arrestin recruitment, primary screen, cell-based, luminescence | 5-hydroxytryptamine receptor 2A (Mus musculus), P35363 | CHO-K1 mHTR2A beta-arrestin complementation; percent of 30 µM serotonin response | activation, % at 7.6 µM | actives 0.66% (n = 360,000) | AID 624169, 2012;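 active = activation above a run cutoff, the mean activation of all tested compounds plus 3 SD, cut at about 14% in these data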;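 also: 0% = plate median of compound wells and 100% = 30 µM serotonin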
Fh CTSL1 inh – Fasciola hepatica cathepsin L1 inhibitors, primary screen, counter-screen for PFM18AAP inhibitor project, biochemical, QFRET, fluorogenic peptide substrate; recombinant F. hepatica cathepsin L1, Z-Leu-Arg-MCA fluorescence; inhibition, % at 5.96 µM; actives 0.49% (n = 300,000); AID 1906, 2009;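 active = inhibition above the mean of all tested compounds plus 3 SD, set per screening campaign, cut at about 17% in these data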;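 also: 0% = plate median of test compound wells and 100% = 1 µM Z-Phe-Ala-diazomethylketone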
LANA-H2A inh – blockers of LANA interaction with H2A/H2B – biochemical, FP readout, HTS, primary screen. Protein LANA1 (Human herpesvirus 8 type P (isolate GK18)), Q9QR71. actives 0.6% (n = 320,000). inhibition, % (concentration not given with the values). cell-free LANA-H2A/H2B peptide, fluorescence polarization. AID 2629, 2010; in the data active = inhibition mostly above about 10%, no sharp cut-off; inactive = mostly below about 6.7%
* marks the source's active call; other numbers are inactive results; . = no result shown. Sampled rows, rich in hits. Any-hit rate of the full collection: about 1.7%.

SMILES	HDAC3 inhib	m5-HT2A agonist	Fh CTSL1 inh	LANA-H2A inh
CCCN(C(=O)COC(=O)C12CCC(=O)N1c1ccccc1S2)c1c(N)n(Cc2ccccc2)c(=O)[nH]c1=O (configuration not stated)	.	0	-3	2
COc1ccc(N(C)C(=O)c2cc3c(s2)-c2ccccc2OC3)c(OC)c1	5	-1	7	18*
COc1cccc(CN2CC(C(=O)N(C)Cc3ccc(C)cc3)CCC2=O)c1 (configuration not stated)	8	-6	0	14*
O=c1sc2ccccc2n1Cc1ccccc1	2	-3	2	4
O=C(Oc1cccc(-n2cnnn2)c1)c1ccco1	32*	-1	-32	-3
Cc1ccc(S(=O)(=O)N2CCC3(CC2)CC(=O)c2ccccc2O3)cc1	-8	-2	-1	1
COc1cccc(-c2nc(CS(=O)(=O)CC(=O)NCCCN3CC(C)CC(C)C3)c(C)o2)c1 (configuration not stated)	9	1	19*	-3
COc1cc(OC)c(C2CC(=O)N3CN(c4ccccc4)CSC3=C2C#N)cc1OC (configuration not stated)	42*	-2	1	2
c1ccc(Nc2nc(N3CCCC3)nc(N3CCOCC3)n2)cc1	4	6	1	-5
COc1ccc(NC(=O)Nc2cccc(C(=O)N3CCOCC3)c2)cc1OC	5	3	17*	4
CC(C)(C)c1ccc(C(=O)Nc2ccccc2Cl)cc1	9	-3	-1	6
Cc1cc(=O)n2nc(N3CCCC(C(=O)N4CCN(c5ccccc5)CC4)C3)sc2n1 (configuration not stated)	1	0	17*	-1
Cc1ccccc1C(=O)Nc1sc2c(c1C(=O)O)CCC2	0	-3	0	17*
CC(C)=CCSc1nnc([C@@H](NC(=O)OC(C)(C)C)C(C)C)o1	-2	4	36*	1
CCOc1cc(/C=C2\CCCC(C(=O)C(F)(F)F)=C2O)ccc1O	35*	-4	-2	2
Cc1ccc(NC(=O)CSc2n[nH]c(-c3cccnc3)n2)cc1Cl	-3	-9	3	-9
C/C=C(\C)CN1CCC(Oc2cc(C(=O)NC3CC3)ccc2OC)CC1	-6	3	-1	2
CCOC(=O)C1(N(CC)CC)Sc2cc(C)ccc2NC1=O (configuration not stated)	14	1	5	0
CC(NS(=O)(=O)c1cn(C)c(=O)n(C)c1=O)c1ccccc1 (configuration not stated)	8	0	-3	3
CC(C)N(C(=O)Cn1cc(S(=O)(=O)CC(=O)NCCc2ccccc2)c2ccccc21)C(C)C	.	0	.	.
CCCC[C@@H]1Cc2[nH][nH]c(=O)c2[C@H](c2cccc3ccccc23)O1	.	1	.	.
CC(C)(C)OC1NS(=O)(=O)OCC1NCOC(Cl)(Cl)Cl (configuration not stated)	-1	-4	17*	-8
COc1ccccc1CC(=O)N(Cc1ccccc1)c1ccc(C)cc1	0	1	-1	22*
COc1ccc(Br)cc1CN1CCN(C(=O)c2ccco2)CC1	0	-2	3	-5
CCCC(=O)N1CCN(c2nc3ccccc3s2)CC1	4	3	-4	0
SMILES	HDAC3 inhib	m5-HT2A agonist	Fh CTSL1 inh	LANA-H2A inh
CCCCc1c(O)nc(SCC(=O)c2ccccc2)[nH]c1=O	46*	-2	14	8
COc1ccc(CN2CC(C(=O)NCCCN3CCCCCC3)CC2=O)cc1 (configuration not stated)	-12	-1	0	-2
O=C(/C=C/c1ccccc1O)c1ccccc1	.	2	.	.
Fc1cccc(Oc2nc3ccccc3n3cccc23)c1	1	3	65*	-8
O=C(NCc1ccccc1Cl)c1ccc2nc([C@@H]3O[C@H](CO)[C@@H](O)[C@H]3O)[nH]c2c1	.	-2	.	.
CC(NC(=O)/C(C#N)=C/c1ccco1)c1ccccc1 (configuration not stated)	9	0	36*	3
COc1ccc(CC(=O)N(Cc2ccccc2)c2ccccc2)cc1S(=O)(=O)N1CCOCC1	-1	-5	-2	16*
CCOC(=O)c1c(NC(=O)CCS(=O)(=O)c2ccccc2)sc2c1CC(C)(C)NC2(C)C	6	1	39*	0
COc1ccc(CC(=O)NCC2(N3CCCCC3)CCCCC2)cc1	0	9	29*	-1
Cc1ccc(-n2ccnc(SCC(=O)NC3CCCCC3)c2=O)cc1F	.	-5	25*	.

Screens from PubChem.
